Reference: PubChem BioAssay (NCI)
The panel holds about 83,000 compounds, 20% with a hit somewhere; the sample as a whole holds those more often.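 Step 1: grow cells in 96-well plates. Step 2: add test compound at a single concentration. Step 3: incubate 48 h. Step 4: record percent growth.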 Values without a mark were called inactive. Activity calls are given as the source filed them.

System: NCI-H23 lung
Test: NCI-60 one-dose screen, 48 h (100 = growth as untreated, 0 = no growth, -100 = all killed)
Details: 10 µM
Procedure: Growth inhibition of the NCI-H23 human Non-Small Cell Lung tumor cell line is measured as a screen for anti-cancer activity. Cells are grown in 96 well plates and exposed to the test compound for 48 hours. Compounds are tested at a single concentration, which is 10^-5 M for most compounds. The reported endpoint is percent growth (GI% or GIPRCNT), where numbers from 0 - 100% represent growth inhibition, and numbers from -100% - 0 represent cell death. For example, a value of 40 represents 60% growth inhibition. A value of 0 means no net growth occurred over the course of the experiment. A value of -40 indicates 40% of cells at the beginning of the experiment died by the end of the experiment. A value of -100 means all cells are dead at the end of the experiment.
NCI-60 Human Tumor Cell Lines Screen was performed using the standard one-dose NCI protocol, which is described in more detail at https://dtp.cancer.gov/discovery_development/nci-60/default.htm.
Compounds with GIPRCNT values below 10 were considered active. Activity score was based on GIPRCNT using the following formula: […]
Score is 0 for GIPRCNT values of 100 or above, 50 for GIPRCNT values of 0, and 100 for GIPRCNT values of -100.

| Compound | growth |
| --- | --- |
| CN1CCN(CCCn2c(=O)c3sc4ncccc4c3n3nnc(-c4ccccc4)c23)CC1 | 77.3% |
| O=C(Nc1ccccc1)Nc1ncnc2c1ncn2-c1ccccc1 | 90.9% |
| O=C1c2ccccc2-c2c1c1cccnc1c(=O)n2C[C@H](O)CO | 56.6% |
| CCN(CC)CCOC(=O)c1cc(OCc2ccccc2)c(OCc2ccccc2)c(OCc2ccccc2)c1 | 58.6% |
| Cc1nn(-c2ccccc2)c2nc(Cl)c(C=O)c(-c3ccccc3)c12 | 80.6% |
| OC[C@H]1OC([S-])[C@H](O)[C@@H](O)[C@@H]1O.[Au+] (stereo not given in full) | 77.2% |
| COc1cc(-c2nn(-c3cccc(NC(=O)NCCNC(=O)c4cccc(C(F)(F)F)c4)c3)cc2-c2ccncc2)ccc1Cl | 57% |
| S=C(SSC(=S)N(c1ccccc1)c1ccccc1)N(c1ccccc1)c1ccccc1 | 100% |
| CCOc1ccccc1/C=N\N=C(\N)N/N=C/c1ccccc1OCC | 23.7% |
| CCOC(=O)Cn1c(=O)c2sc3ncccc3c2n2nnc(-c3ccccc3)c12 | 100% |
| COc1ccc(/C=C2\CCCC3=C2N=C2SC(C)=CN2C3c2ccc(OC)cc2)cc1 (stereo not given) | 90.3% |
| CC(=O)C1N=NCC1c1ccccc1 (stereo not given) | 106% |
| CCOC(=O)C1=CSC2=NC3=C(CCC/C3=C\c3ccc(Cl)cc3)C(c3ccc(Cl)cc3)N12 (stereo not given) | 83.8% |
| CCOC(=O)c1cc(C(=O)c2cc(OC)c(OC)c(OC)c2)n2nc(C)ccc12 | 39.2% |
| Cc1cccc(N=Cc2ccccc2O)c1C | 94.8% |
| O=c1oc2c(cc1-c1ccc(F)cc1)C(O)Oc1ccccc1-2 (stereo not given) | 99.2% |
| COc1cc2cc(Oc3ccc(NC(=O)c4ccc(Cl)c(C(F)(F)F)c4)cc3)c(C)nc2cc1OC | 12.5% |
| CCOC(=O)c1cc(C(=O)c2cc(OC)c(OC)c(OC)c2)n2c1ccc1c3cccnc3ccc12 | 77.4% |
| CCOC(=O)CSc1nc(-c2cc(OC)ccc2OC)cc(-c2ccc(OC)cc2)c1C#N | 87% |
| COc1ccc(/C=C2\CCCC3=C2NC(N)=NC3c2ccc(OC)c(OC)c2)cc1OC (stereo not given) | 49.3% |

| Compound | growth |
| --- | --- |
| CCCCN(CCCC)C(=O)[C@H](CC)[C@@H]1CC[C@@H](C)[C@@H]([C@H](C)[C@@H](O)[C@@H](C)C(=O)[C@H](CC)C2O[C@]3(C=CC(=O)[C@]4(CC[C@@](C)([C@H]5CC[C@](O)(CC)[C@H](C)O5)O4)O3)[C@H](C)C[C@@H]2C)O1 (stereo not given in full) | 25.8% |
| CCOS(=O)(=O)c1c(C(C)C)cc(C(C)C)cc1C(C)C | 98.4% |
| Cc1cn(-c2cccc(NC(=O)c3ccc(C)c(Nc4nccc(-c5cccnc5)n4)c3)c2)cn1 | 32.2% |
| COc1cc(/C=C2\CCCC3=C2N=C2SC(C)=CN2C3c2cc(OC)c(OC)c(OC)c2)cc(OC)c1OC (stereo not given) | -30.4% (active) |
| Cc1cc(NC(=O)c2ccc(C)c(Nc3nccc(-c4cccnc4)n3)c2)cc(-n2cnc(C)c2)c1 | 67.6% |
| C=C1CCC2(C#N)[C@H]3[C@H](CC[C@@H]2C)[C@@H](C)C[C@@H](CC(C)(C)NC(=O)CN2CCC2=O)[C@H]13 (stereo not given in full) | 60.3% |
| CC1C(=NC(=O)c2cnccn2)C(C)C(c2ccc(Cl)cc2)NC1c1ccncc1 (stereo not given) | 94% |
| COc1ccc(-c2csc(NC(=O)c3ccc(Cc4n[nH]c(=O)c5cccnc45)cc3)n2)cc1 | 80.4% |
| Cc1cc(CSc2ccccc2C(=O)N2CC=C(c3ccccc3)CC2)on1 | 89.4% |
| COc1ccc(C(c2ccc(OCCN(C)C)cc2)c2cc3ccccc3c3ccccc23)cc1 (stereo not given) | 78.4% |
| COc1ccc(-c2cc(-c3ccc(OC)c(OC)c3)nc(SCCCC(=O)NO)n2)cc1 | -26.8% (active) |
| CC[C@@H](C(=O)[C@H](C)[C@H](O)[C@@H](C)[C@H]1O[C@H]([C@@H](CC)C(=O)N(CC)CC)CC[C@H]1C)C1O[C@]2(C=C[C@@H](O)[C@]3(CC[C@@](C)([C@H]4CC[C@](O)(CC)[C@H](C)O4)O3)O2)[C@H](C)C[C@@H]1C (stereo not given in full) | 18.6% |
| CCOC(=O)c1cc(C(=O)c2ccc(OC)c(OC)c2)n2ccncc12 | 97.4% |
| CN(C)CCCN1c2ccccc2CCc2ccc(Cl)cc21 | 71.2% |
| COc1ccc2c(c1)C(=O)/C(=C/c1ccc([N+](=O)[O-])o1)O2 | -59% (active) |
| CC(C)(C)OC(=O)CC(S(=O)(=O)c1ccccc1)S(=O)(=O)c1ccccc1 | 102% |
| Cc1c2cnccc2c(C)c2c1oc1ccccc12 | 56.1% |
| CNS(=O)(=O)Oc1ccc(-c2ccc3occc3c2)cc1 | 95.1% |
| CNC(=O)c1c(I)c(NC(C)=O)c(I)c(C(=O)O)c1I | 97.5% |
| CN(C)c1nc(N)c2nccnc2n1 | 87.9% |
